Inconclusive results are not listed. The source made the active and inactive calls. Unless noted, calls come from the whole dose curve; as a rule, active = well fitted curve in the direction sought with a large enough effect; inconclusive = small, poorly fitted or top-dose-only effect, or another doubt; inactive = no such curve, though single readings can be large; an effect the other way counts as inactive or inconclusive.
Tests used:
[1] = target: Rap guanine nucleotide exchange factor 4 (Homo sapiens) (UniProt Q8WZA2); assay: Confirmatory qHTS for agonist of cAMP-regulated guanine nucleotide exchange factor 4 (EPAC2) (AID 1645884);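 note: nucleotide exchange releases bodipy-GDP from Rap1 and this lowers its fluorescence; % is set by controls: 0 for no effect and ±100 for the full control effect; nearly all actives have a fitted effect of over 65% in size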
[2] = target: Rap guanine nucleotide exchange factor 4 (Homo sapiens) (UniProt Q8WZA2); assay: Confirmatory qHTS for antagonist of cAMP-regulated guanine nucleotide exchange factor 4 (EPAC2) (AID 1645885); note: nearly all actives have a fitted effect of over 25% in size; for activity change, negative = inhibition: % is set by controls: 0 for no effect and ±100 for the full control effect
[3] = target: Rap guanine nucleotide exchange factor 3 (Homo sapiens) (UniProt O95398); assay: Counterscreen qHTS for antagonist of cAMP-regulated guanine nucleotide exchange factor 3 (EPAC1) (AID 1645888);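 note: fluorescence loss as bound BODIPY-GDP is released from Rap1B; % of control where 0% means no effect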
Procedure, shortened: (§1)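 Measured: fluorescence of BODIPY-GDP bound to Rap1B, which falls as exchange proceeds. Conditions include 50 uM competing GDP, 5 and 30 min reads, and a later cAMP challenge for antagonist detection.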

[4] = NCATS anti-infectives library activity on HEK293 viability as a counter-qHTS vs the C. elegans viability qHTS (AID 1745854); note: % is set by controls: 0 for no effect and ±100 for the full control effect
Procedure, shortened: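 CellTiter-Glo luminescence, read on a CCD imager, scored viability of HEK293 cells after 24 hr compound exposure at 37C. Library tested in several concentrations, 1:5 steps, up to 41.7 uM; digitonin served as control.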

[5] = target: DNA repair nuclease/redox regulator APEX1 (Homo sapiens) (UniProt P27695); assay: qHTS Validation Assay for Inhibitors of the Human Apurinic/apyrimidinic Endonuclease 1 (APE1) (AID 1705;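 note: TAMRA fluorescence gain over two minutes as APE1 cuts a quenched THF abasic duplex; % is set by controls: 0 for no effect and ±100 for the full control effect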)
Procedure, shortened: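 Human APE1 was preincubated with compound for 15 min at room temperature, then 50 nM (final) THF-abasic double-stranded DNA substrate bearing 5'-TAMRA and 3'-BHQ-2 was added. Incision-driven fluorescence rise (ex 525/em 598 nm) was read kinetically.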

[6] = Counterscreen for APE1 Inhibitors: Fluorescent Dye Displacement Validation Assay (AID 1707);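 note: plate controls were ThO with dsDNA and no compound for no effect and ThO without dsDNA for full effect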
Procedure, shortened: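 Signal: ThO fluorescence (ex 480 nm/em 540 nm) on binding 50 nM dsDNA; displacement by test compound reduces it. Conditions: 250 nM dye, 50 mM Tris-HCl pH7.5, 2 mM MgCl2, 50mM NaCl, 0.01% Tween-20.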

[7] = target: Endonuclease 4 (Escherichia coli (strain K12)) (UniProt P0A6C1); assay: Counterscreen for APE1 Inhibitors: qHTS Validation Assay for Inhibitors of Endonuclease IV (AID 1708); note: potency is the fitted concentration of half-maximal effect
Procedure, shortened: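 Measured as reaction progress, the fluorescence gain between first and third kinetic reads after adding 50 nM TAMRA/BHQ-2 THF duplex to 2 nM enzyme preincubated 15 min with compound; 2 mM MgCl2, pH 7.5.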

[8] = qHTS for differential inhibitors of proliferation of Plasmodium falciparum line 3D7 (AID 1876);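 note: parasite growth measured after three days of culture; 0% = vehicle wells and -100% = reference inhibitor wells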
[9] = qHTS for differential inhibitors of proliferation of Plasmodium falciparum line Dd2 (AID 1882); settings: Potency: Plasmodium falciparum Dd2 proliferation inhibition;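 note: compound exposure of 72 h on infected erythrocytes; plate controls were DMSO vehicle for no effect and 0.29 µM artemisinin for full effect; nearly all actives have a fitted effect of over 65% in size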
Procedure, shortened: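 RBC culture, 0.3% parasitemia / 2.5% Hct final; cpd added by pin tool in DMSO; 72 h, 37 C, 5% CO2; lysis buffer + SYBR Green I, o/n RT dark; FI 485/535; norm. to artemisinin 0.29 uM and DMSO.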

[10] = qHTS for differential inhibitors of proliferation of Plasmodium falciparum line W2 (AID 1883); settings: Potency: Plasmodium falciparum W2 proliferation inhibition;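 note: potency is the fitted concentration of half-maximal effect; parasites grown with compound for 72 h before lysis and staining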
[11] = target: ATP-dependent DNA helicase Q1 (Homo sapiens) (UniProt P46063); assay: qHTS Validation Assay for Inhibitors of RecQ-Like Dna Helicase 1 (RECQ1) (AID 2353);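 note: plate controls were DMSO vehicle for no effect and enzyme-free control for full effect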
Procedure, shortened: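 RECQ1T1 50 nM; forked duplex (20 bp + 30-nt ss tails) 200 nM, ATP 2 mM final; pH 8.0, 2 mM MgCl2, 2.5 ug/ml poly(dI-dC); 15 min compound preincubation; discontinuous kinetic read over 2 h at RT.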

[12] = target: RecQ-like DNA helicase BLM (Homo sapiens) (UniProt P54132); assay: qHTS Validation Assay for Inhibitors of Bloom's syndrome helicase (BLM) (AID 2364);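 note: plate controls were DMSO vehicle for no effect and enzyme-free control for full effect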
Procedure, shortened: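 BLM 50 nM in 25 mM Tris-HCl pH 8.0, 5 mM NaCl, 2 mM MgCl2, 1 mM DTT, 0.01% Tween-20, 2.5 ug/ml poly(dI-dC); 15 min cpd preinc, RT. Start: 200 nM forked DNA + 2 mM ATP (final). TAMRA read, 2 reads 2 h apart.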

[13] = Validation screen for inhibitors of Lassa infection (AID 463096; calls by dose curve; note: % is set by controls: 0 for no effect and ±100 for the full control effect)
[14] = Validation screen for small molecules that induce DNA re-replication in MCF 10A normal breast cells (AID 463097); note: 0% is about no effect; nearly all actives have a fitted effect of over 60% in size
Procedure, shortened: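 Readout: Hoechst nuclear fluorescence intensity, 405 ex / 500-530 em, by scanning plate imager; re-replication scored as increase in nuclei with elevated DNA content. Cells exposed to compound 48 hr, 37 C, 5% CO2 beforehand.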

[15] = Quantitative high throughput screen for delayed death inhibitors of the malarial parasite plastid, 96 hour incubation (AID 488745);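 note: luciferase-expressing P. falciparum in erythrocytes at 2% hematocrit and 0.1% parasitemia; % is set by controls: 0 for no effect and ±100 for the full control effect; nearly all actives have a fitted effect of over 70% in size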
Procedure, shortened: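 Luciferase-expressing P. falciparum, infected RBCs 2% Hct/0.1% parasitemia (final); 96 h cpd exposure, 37 C, 5% CO2; RPMI 1640 + 0.5% Albumax, bicarbonate, gentamycin. Readout: luminescence loss = growth inhibition.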

[16] = Quantitative high throughput screen for delayed death inhibitors of the malarial parasite plastid, 48 hour incubation (AID 488752); note: % is set by controls: 0 for no effect and ±100 for the full control effect; nearly all actives have a fitted effect of over 65% in size
Procedure, shortened: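 Luciferase-expressing P. falciparum in RBCs, 2% Hct, 0.1% parasitemia final; RPMI 1640 + 0.5% Albumax; 48 h, 37 C, 5% CO2; luminescence readout, signal drop = growth inhibition.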

[17] = target: M-phase phosphoprotein 8 (Homo sapiens) (UniProt Q99549); assay: qHTS Validation Assay for Inhibitors for MPP8 Chromodomain Interactions with Methylated Histone Tails (AID 488949); note: nearly all actives have a fitted effect of over 55% in size; note: potency is the fitted concentration of half-maximal effect
Procedure, shortened: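 MPP8 (50 nM) was preincubated with biotinylated H3(1-18)K9me3 peptide (50 nM) in PBS pH 7.4, 0.01% Tween-20 for 30 min at room temperature, then with compounds for 30 min; binding was detected by AlphaScreen.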

[18] = target: Transient receptor potential cation channel subfamily V member 1 (Homo sapiens) (UniProt Q8NER1); assay: HTS Assay for Compounds that Act as Enhancers of the Vanilloid Receptor 1 (AID 488979); note: 0% is about no effect
Procedure, shortened: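 TRPV1-expressing cells loaded with Fluo-8 calcium dye; compounds added and calcium influx read kinetically for 3 min (agonist phase), then capsaicin at EC20 added and read 2 min more for enhancement. Fluorescence ex 480/em 520 nm.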

[19] = target: Thyrotropin receptor (Homo sapiens) (UniProt P16473); assay: qHTS Assay for Antagonists of the Thyroid Stimulating Hormone Receptor (AID 488980); note: 0% is about no effect
Procedure, shortened: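 HEK293 cells transfected with human TSHR, suspended in HEPES-buffered HBSS with 70 uM RO 20-1724, were treated with compounds plus TSH at EC80 (4 nM final). cAMP was measured by competitive HTRF (cryptate anti-cAMP antibody, cAMP-d2 acceptor).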

[20] = target: Galactokinase (Homo sapiens) (UniProt P51570); assay: qHTS Validation Assay for Inhibitors of Human Galactokinase (GALK) (AID 493189); note: 0% is about no effect
Procedure, shortened: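 GALK (5 nM) with 35 uM ATP and 100 uM galactose in HEPES pH8.0, MgCl2, NaCl, DTT, BSA; 1 h at room temperature. Residual ATP read by Kinase-Glo Plus luminescence after 10 min.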

[21] = target: Rap guanine nucleotide exchange factor 3 (Homo sapiens) (UniProt O95398); assay: Confirmatory qHTS for agonist of cAMP-regulated guanine nucleotide exchange factor 3 (EPAC1) (AID 1645881);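 note: EPAC1 catalysed release of BODIPY-GDP from Rap1B seen as fluorescence loss; 100% = effect of cAMP agonist control; nearly all actives have a fitted effect of over 75% in size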
[22] = target: Rap guanine nucleotide exchange factor 3 (Homo sapiens) (UniProt O95398); assay: Counterscreen qHTS for agonist of cAMP-regulated guanine nucleotide exchange factor 3 (EPAC1) (AID 1645889); note: % of control where 0% means no effect; nearly all actives have a fitted effect of over 40% in size
Procedure, shortened: as §1

[23] = target: Ferritin light chain (Equus caballus) (UniProt P02791); assay: qHTS Validation Assay for Identification of Novel General Anesthetics (AID 2323); note: potency is the fitted concentration of half-maximal effect
Procedure, shortened: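 Competitive displacement of profluorescent 1-aminoanthracene (1-AMA, 50% saturated solution in PBS) from 10 uM horse-spleen apoferritin. Compounds incubated 10 min at room temperature; fluorescence read at 380 nm excitation/535 nm emission, normalized to free 1-AMA and complex, fitted with four-parameter Hill equation.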

[24] = target: Catechol O-methyltransferase (Homo sapiens) (UniProt P21964); assay: Confirmatory Screen for Target Class Profiling of Small Molecule Inhibitors of Methyltransferases (AID 1745852; calls by dose curve); settings: MTase-Glo luminescence, SAH detection, recombinant enzyme; measured here: COMT max response; stronger effect = lower value
[25] = target: Guanidinoacetate N-methyltransferase (Homo sapiens) (UniProt Q14353); assay: as above; settings: MTase-Glo luminescence, SAH detection, recombinant enzyme; activity change, negative = inhibition: at 85.7 µM (top of the series) unless noted
[26] = target: Nicotinamide N-methyltransferase (Homo sapiens) (UniProt P40261); assay: as above; settings: MTase-Glo luminescence, SAH detection, recombinant enzyme; measured here: NNMT max response; stronger effect = lower value
[27] = target: Phenylethanolamine N-methyltransferase (Homo sapiens) (UniProt P11086); assay: as above; settings: MTase-Glo luminescence, SAH detection, recombinant enzyme; measured here: PNMT max response; stronger effect = lower value
Phenylethanolamine N-methyltransferase (Homo sapiens), sequence (P11086 whole entry, looked up): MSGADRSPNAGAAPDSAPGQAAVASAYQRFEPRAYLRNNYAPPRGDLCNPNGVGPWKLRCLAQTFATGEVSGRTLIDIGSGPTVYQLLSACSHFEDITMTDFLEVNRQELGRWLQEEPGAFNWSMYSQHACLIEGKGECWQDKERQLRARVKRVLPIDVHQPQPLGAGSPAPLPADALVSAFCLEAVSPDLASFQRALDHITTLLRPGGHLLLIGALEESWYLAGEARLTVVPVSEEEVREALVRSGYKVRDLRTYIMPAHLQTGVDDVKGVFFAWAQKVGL

Rap guanine nucleotide exchange factor 3 (Homo sapiens), sequence (O95398 whole entry, looked up): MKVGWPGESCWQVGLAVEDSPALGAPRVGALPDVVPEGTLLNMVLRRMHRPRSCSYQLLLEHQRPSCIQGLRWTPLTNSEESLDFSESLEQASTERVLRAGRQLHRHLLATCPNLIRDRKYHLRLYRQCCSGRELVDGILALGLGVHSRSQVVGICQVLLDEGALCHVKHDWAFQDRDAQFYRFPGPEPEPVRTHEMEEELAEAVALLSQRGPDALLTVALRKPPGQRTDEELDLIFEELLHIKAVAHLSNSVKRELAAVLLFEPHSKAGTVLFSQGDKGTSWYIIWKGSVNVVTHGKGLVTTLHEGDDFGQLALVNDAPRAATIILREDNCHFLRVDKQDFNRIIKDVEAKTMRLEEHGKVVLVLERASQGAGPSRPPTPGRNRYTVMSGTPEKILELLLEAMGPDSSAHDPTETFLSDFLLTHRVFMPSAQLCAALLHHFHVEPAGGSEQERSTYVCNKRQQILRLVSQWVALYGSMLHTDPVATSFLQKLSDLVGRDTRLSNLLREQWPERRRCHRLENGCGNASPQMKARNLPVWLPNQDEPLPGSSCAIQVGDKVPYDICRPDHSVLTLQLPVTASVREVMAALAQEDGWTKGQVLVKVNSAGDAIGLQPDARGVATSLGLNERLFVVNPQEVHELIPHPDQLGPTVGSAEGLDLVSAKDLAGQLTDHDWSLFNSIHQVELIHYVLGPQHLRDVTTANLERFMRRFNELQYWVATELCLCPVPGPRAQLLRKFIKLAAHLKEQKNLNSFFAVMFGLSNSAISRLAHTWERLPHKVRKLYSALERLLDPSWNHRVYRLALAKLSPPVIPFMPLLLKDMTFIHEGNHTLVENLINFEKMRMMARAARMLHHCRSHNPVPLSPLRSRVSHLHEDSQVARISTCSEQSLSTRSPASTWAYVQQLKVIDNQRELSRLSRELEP
Nicotinamide N-methyltransferase (Homo sapiens), sequence (P40261 whole entry, looked up): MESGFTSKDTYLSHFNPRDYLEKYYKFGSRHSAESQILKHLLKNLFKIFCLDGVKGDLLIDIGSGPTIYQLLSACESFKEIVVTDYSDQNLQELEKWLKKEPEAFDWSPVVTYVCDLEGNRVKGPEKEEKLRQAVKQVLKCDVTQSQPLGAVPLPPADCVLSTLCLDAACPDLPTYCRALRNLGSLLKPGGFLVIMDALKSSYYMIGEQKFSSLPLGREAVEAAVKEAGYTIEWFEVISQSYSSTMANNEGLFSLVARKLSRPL
Catechol O-methyltransferase (Homo sapiens), sequence (P21964 whole entry, looked up): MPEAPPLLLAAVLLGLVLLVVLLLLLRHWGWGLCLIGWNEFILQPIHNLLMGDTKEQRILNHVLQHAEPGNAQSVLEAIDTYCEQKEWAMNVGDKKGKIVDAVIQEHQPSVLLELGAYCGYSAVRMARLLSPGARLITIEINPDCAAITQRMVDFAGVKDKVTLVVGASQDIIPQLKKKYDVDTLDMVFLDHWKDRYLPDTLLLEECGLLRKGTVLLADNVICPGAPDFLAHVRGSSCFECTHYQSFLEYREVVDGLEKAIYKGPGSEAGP
Rap guanine nucleotide exchange factor 4 (Homo sapiens), sequence (Q8WZA2 whole entry, looked up): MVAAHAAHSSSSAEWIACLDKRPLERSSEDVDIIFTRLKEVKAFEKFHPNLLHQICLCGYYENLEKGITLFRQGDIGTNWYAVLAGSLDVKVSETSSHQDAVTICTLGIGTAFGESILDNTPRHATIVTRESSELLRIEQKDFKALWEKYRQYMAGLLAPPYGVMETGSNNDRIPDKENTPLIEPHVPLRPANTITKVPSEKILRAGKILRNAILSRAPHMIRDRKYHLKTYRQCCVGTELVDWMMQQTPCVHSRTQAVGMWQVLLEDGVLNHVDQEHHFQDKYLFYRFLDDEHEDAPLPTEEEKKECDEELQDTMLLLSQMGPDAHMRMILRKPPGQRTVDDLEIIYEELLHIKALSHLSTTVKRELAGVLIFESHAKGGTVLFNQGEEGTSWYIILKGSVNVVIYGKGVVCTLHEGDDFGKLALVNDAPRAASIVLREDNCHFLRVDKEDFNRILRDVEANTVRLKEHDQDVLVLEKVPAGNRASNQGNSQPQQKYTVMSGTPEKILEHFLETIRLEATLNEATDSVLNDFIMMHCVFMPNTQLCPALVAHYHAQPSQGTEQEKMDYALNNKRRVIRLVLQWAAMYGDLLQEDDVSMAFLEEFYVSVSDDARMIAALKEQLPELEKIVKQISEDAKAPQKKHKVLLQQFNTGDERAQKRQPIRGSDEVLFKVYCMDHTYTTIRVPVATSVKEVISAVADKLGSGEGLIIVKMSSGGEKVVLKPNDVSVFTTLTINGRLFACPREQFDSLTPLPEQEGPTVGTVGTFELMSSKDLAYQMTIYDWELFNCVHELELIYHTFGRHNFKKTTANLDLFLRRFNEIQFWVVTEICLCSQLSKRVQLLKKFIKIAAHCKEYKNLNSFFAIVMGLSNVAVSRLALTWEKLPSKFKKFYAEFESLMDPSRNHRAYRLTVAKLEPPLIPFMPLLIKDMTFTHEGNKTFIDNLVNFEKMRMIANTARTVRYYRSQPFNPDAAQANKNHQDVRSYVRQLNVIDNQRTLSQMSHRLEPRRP
M-phase phosphoprotein 8 (Homo sapiens), sequence (Q99549 whole entry, looked up): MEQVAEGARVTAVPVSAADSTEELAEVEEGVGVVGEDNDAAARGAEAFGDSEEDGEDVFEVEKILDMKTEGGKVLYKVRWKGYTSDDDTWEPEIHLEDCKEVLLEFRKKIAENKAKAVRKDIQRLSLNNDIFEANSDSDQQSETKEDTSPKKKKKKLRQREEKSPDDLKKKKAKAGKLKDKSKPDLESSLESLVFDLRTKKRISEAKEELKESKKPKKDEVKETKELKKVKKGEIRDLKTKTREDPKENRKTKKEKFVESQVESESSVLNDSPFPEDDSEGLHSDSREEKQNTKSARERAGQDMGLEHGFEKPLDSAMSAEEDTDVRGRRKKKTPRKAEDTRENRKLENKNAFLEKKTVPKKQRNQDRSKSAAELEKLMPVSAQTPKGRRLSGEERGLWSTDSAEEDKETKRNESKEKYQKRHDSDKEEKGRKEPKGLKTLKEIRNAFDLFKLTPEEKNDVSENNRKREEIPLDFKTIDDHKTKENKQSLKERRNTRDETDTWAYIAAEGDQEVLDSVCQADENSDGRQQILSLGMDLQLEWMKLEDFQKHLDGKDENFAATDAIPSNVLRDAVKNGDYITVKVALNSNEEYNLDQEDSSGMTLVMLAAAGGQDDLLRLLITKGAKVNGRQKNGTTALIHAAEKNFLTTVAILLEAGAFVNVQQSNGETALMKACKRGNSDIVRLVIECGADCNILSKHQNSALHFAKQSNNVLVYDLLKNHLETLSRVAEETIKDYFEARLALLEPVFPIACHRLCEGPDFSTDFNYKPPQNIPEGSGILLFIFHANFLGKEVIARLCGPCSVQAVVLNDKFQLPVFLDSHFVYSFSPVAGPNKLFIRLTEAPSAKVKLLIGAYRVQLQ
Transient receptor potential cation channel subfamily V member 1 (Homo sapiens), sequence (Q8NER1 whole entry, looked up): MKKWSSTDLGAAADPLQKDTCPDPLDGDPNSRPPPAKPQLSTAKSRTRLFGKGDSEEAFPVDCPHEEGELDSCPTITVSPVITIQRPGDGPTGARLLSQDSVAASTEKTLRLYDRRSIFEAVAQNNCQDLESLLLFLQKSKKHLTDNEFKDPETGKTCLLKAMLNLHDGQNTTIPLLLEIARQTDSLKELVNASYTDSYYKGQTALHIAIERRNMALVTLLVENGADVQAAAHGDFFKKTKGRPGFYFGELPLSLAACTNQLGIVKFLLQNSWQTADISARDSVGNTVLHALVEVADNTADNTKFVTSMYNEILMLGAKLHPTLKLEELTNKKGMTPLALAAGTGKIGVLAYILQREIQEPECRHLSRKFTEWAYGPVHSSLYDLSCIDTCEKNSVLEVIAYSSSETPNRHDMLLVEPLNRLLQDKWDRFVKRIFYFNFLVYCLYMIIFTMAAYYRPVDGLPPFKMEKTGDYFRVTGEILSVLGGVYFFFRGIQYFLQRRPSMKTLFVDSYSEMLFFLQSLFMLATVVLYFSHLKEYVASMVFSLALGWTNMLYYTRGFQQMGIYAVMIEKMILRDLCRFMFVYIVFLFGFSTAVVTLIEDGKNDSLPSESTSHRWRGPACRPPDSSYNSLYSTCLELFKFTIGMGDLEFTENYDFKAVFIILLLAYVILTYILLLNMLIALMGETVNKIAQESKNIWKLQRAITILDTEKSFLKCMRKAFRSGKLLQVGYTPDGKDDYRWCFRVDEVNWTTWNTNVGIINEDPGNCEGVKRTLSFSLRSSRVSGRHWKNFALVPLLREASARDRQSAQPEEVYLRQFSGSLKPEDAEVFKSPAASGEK
Galactokinase (Homo sapiens), sequence (P51570 whole entry, looked up): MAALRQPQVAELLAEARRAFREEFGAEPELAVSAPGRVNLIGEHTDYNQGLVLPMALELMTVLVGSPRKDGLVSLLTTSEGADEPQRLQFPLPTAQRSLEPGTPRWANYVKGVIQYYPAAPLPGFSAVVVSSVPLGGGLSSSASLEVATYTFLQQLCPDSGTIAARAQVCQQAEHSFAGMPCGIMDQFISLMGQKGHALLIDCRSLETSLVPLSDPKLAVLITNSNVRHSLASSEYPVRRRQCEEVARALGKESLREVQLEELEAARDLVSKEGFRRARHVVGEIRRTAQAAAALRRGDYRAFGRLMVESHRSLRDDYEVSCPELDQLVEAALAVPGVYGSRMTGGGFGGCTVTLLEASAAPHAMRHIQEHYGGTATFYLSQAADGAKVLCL
Ferritin light chain (Equus caballus), sequence (P02791 2-175 limits assumed): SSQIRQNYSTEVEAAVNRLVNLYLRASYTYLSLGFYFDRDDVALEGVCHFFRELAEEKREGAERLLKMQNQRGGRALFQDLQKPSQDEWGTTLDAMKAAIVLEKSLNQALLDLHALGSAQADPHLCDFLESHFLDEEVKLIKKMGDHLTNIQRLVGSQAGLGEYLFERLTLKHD

## FC(F)(F)c1cccc(C2NCc3ccccc3-n3cccc32)c1 (stereo not drawn)
[1]
  activation: 12.8% [at 17.1 µM, percent relative to cAMP agonist control] (inactive)
[2]
  activity change, negative = inhibition: 2.28% [at 12.7 µM] (inactive)
[3]
  activity change, negative = inhibition: -3.38% [at 30.8 µM] (inactive)

## CN(C)C/C=C/C(=O)Nc1cccc(C(OCCN2CCCCC2)c2cc3nccc(C(=O)O)c3s2)c1 (stereo not drawn)
[4]
  Potency: inactive

## CCCC(=O)O[C@H]1CN2CC[C@H](O)[C@@H]2[C@@H](O)[C@@H]1O
[4]
  Potency: inactive

## C[C@]12CC[C@@H](O)CC1CCC1C2CC[C@]2(C)C(=O)CC[C@@H]12 (stereo partly drawn)
[5]
  Potency: inactive
[6]
  outcome: inactive
[7]
  Potency: inactive
[8]
  Potency: inactive
[9]
  Potency: inactive
[10]
  Potency: 10 µM (active)
[11]
  outcome: inactive
[12]
  outcome: inactive
[13]
  Potency: inactive
[14]
  Potency: inactive
[15]
  Potency: inactive
[16]
  Potency: inactive
[17]
  Potency: inactive
[18]
  outcome: inactive
[19]
  outcome: inactive
[20]
  outcome: inactive

## c1ccc(C(c2ccccc2)c2cccnc2)cc1
[21]
  Potency: inactive
[3]
  outcome: inactive
[22]
  Potency: inactive

## Cc1cccc(CN2C(=O)CN=C(c3ccccc3)c3cc(Cl)ccc32)c1
[1]
  Potency: inactive
[2]
  outcome: inactive [at 12.7 µM]

## Nc1ccc(Cl)cc1C(=O)c1ccccc1Cl
[1]
  activation: 8.81% [at 17.1 µM, percent relative to cAMP agonist control] (inactive)
[2]
  activity change, negative = inhibition: -22.9% [at 12.7 µM] (inactive)
[3]
  activity change, negative = inhibition: -0.237% [at 30.8 µM] (inactive)

## N.N.N.N.N.N.N.N.N.N.N.N.N.N.O.O.[Cl-].[Cl-].[Cl-].[Cl-].[Cl-].[Cl-].[Ru].[Ru].[Ru]
[7]
  Potency: 28.2 µM (active)
[23]
  Potency: 25.1 µM (active)
[13]
  Potency: inactive
[17]
  Potency: 10 µM (active)

## [Cl][Pt].[NH2-].[NH2-].c1ccncc1
[24]
  activity: -4.9%
[25]
  activity change, negative = inhibition: 3.42% [at 57.3 µM]
[26]
  activity: -8.73%
[27]
  activity: 0.0118%

## CC(C)=CCC[C@](C)(O)[C@H]1CC[C@@]2(C)[C@H]1[C@@H](O)CC1[C@@]3(C)CC[C@@H](O[C@@H]4O[C@H](CO)[C@@H](O)[C@H](O)[C@H]4O)C(C)(C)C3CC[C@]12C (stereo partly drawn)
[4]
  Potency: inactive

## Nc1c(Br)cc2c3c(cccc13)-c1ccccc1-2
[1]
  activation: 8.9% [at 17.1 µM, percent relative to cAMP agonist control] (inactive)
[2]
  activity change, negative = inhibition: 2.51% [at 12.7 µM] (inactive)
[3]
  activity change, negative = inhibition: 16.7% [at 30.8 µM] (inactive)

## NC(=O)c1ccc(N2CC3CCC(C2)N3CC(F)(F)F)nn1
[24]
  activity: 10.2%
[25]
  activity change, negative = inhibition: 9.09%
[26]
  activity: -22.1%
[27]
  activity: 10.9%

## CC(=O)c1cccc(NC(=O)NC[C@H]2C[C@@H]3CCN2C[C@@H]3c2cc(-c3ccc(F)cc3)nc(C)n2)c1
[24]
  activity: 2.65%
[25]
  activity change, negative = inhibition: 5.17% [at 57.3 µM]
[26]
  activity: -9.36%
[27]
  activity: 3.37%

## CN(CCc1ccccn1)C[C@H]1CN2CC[C@H]1C[C@@H]2CNC(=O)Nc1ccsc1
[24]
  activity: -2.73%
[25]
  activity change, negative = inhibition: 6.86%
[26]
  activity: 0.703%
[27]
  activity: -0.547%

Source: PubChem BioAssay (NCATS)
